Measurements published in PubChem BioAssay (NCI).
About 79,000 compounds went through this panel and 15% of them were active in at least one assay; those are over-represented in the sample as a whole. Calls of active or inactive are those of the source. Cut-off read from the data, not from the text of the source: active = growth inhibition above about 70%; inactive = the rest.

Key:
[1] = NCI Yeast Anticancer Drug Screen. Data for the wt1 strain (AID 149);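 note: 0% = growth of vehicle-treated wt1 cultures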; details: S. cerevisiae wt1 strain (SPY 50644) growth inhibition, hits give high values
Summary of the method: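 Each compound is tested on wt1 yeast and the loss of growth versus vehicle gives the inhibition value.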

[2] = NCI Yeast Anticancer Drug Screen. Data for the rad50EPP+ strain (AID 151);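 note: 0% = growth of vehicle-treated control cultures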; details: S. cerevisiae rad50 mutant strain, hits give high values
Summary of the method: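 Strain rad50EPP+; compound exposure; % growth inhibition vs vehicle.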

[3] = NCI Yeast Anticancer Drug Screen. Data for the mgt1 strain (AID 153); details: S. cerevisiae mgt1 mutant growth inhibition, hits give high values
Summary of the method: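 Read-out: yeast growth inhibition vs vehicle control. Strain mgt1, drawn from a panel altered in DNA damage repair or cell cycle control.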

[4] = NCI Yeast Anticancer Drug Screen. Data for the rad50 strain (AID 155);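 note: 0% = growth of vehicle-only cultures of the same strain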; details: S. cerevisiae rad50 strain growth inhibition, hits give high values
Summary of the method: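 Vehicle-treated cultures provide the reference for the growth inhibition reported for compound-exposed, repair-deficient yeast.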

[5] = NCI Yeast Anticancer Drug Screen. Data for the mec2-1 strain (AID 157); details: S. cerevisiae mec2-1 strain, hits give high values
Summary of the method: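 Cells of the genetically defined mec2-1 yeast strain are incubated with test compound. Inhibition of growth is calculated against vehicle-treated controls.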

[6] = NCI Yeast Anticancer Drug Screen. Data for the rad14 strain (AID 159);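 note: 0% = growth of vehicle-treated control cultures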; details: S. cerevisiae rad14 strain growth inhibition, hits give high values
Summary of the method: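 Inhibition of growth is reported for a repair-deficient yeast mutant following compound treatment, calculated relative to cultures that received vehicle.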

[7] = NCI Yeast Anticancer Drug Screen. Data for the sgs1 mgt1 strain (AID 161);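 note: 0% = growth of cultures given vehicle only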; details: S. cerevisiae sgs1 mgt1 strain, hits give high values
Summary of the method: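 Inhibition of yeast growth, normalised to vehicle-treated controls, is reported for a strain bearing genetic alterations in DNA damage repair.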

[8] = NCI Yeast Anticancer Drug Screen. Data for the CLN2oe strain (AID 163);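 note: 0% = growth of vehicle-only control cultures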; details: S. cerevisiae CLN2oe strain, hits give high values
Summary of the method: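 Strain altered in cell-cycle control, incubated with compound; growth compared to solvent-treated controls.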

[9] = NCI Yeast Anticancer Drug Screen. Data for the cln2 rad14 strain (AID 165);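 note: 0% = growth equal to vehicle treated cultures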; details: S. cerevisiae cln2 rad14 strain, hits give high values
Summary of the method: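 The screen exposed genetically defined yeast (cln2 rad14) to test compounds and scored growth inhibition relative to vehicle-treated controls.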

[10] = NCI Yeast Anticancer Drug Screen. Data for the bub3 strain (AID 167); details: S. cerevisiae bub3 mutant strain, hits give high values
Summary of the method: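 Mutant yeast screening strain plus compound; vehicle-treated cultures serve as the 0% inhibition reference.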

[11] = NCI Yeast Anticancer Drug Screen. Data for the wt2 strain (AID 169); details: S. cerevisiae wt2 strain growth inhibition, hits give high values
Summary of the method: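 Steps: yeast strain treated with compound; growth recorded; inhibition calculated relative to cultures given vehicle alone.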

[12] = NCI Yeast Anticancer Drug Screen. Data for the mlh1 strain (AID 171);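 note: 0% = growth of vehicle-treated control cultures of the same strain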; details: S. cerevisiae mlh1 strain growth inhibition, hits give high values
Summary of the method: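 Yeast screen: mutant strain plus compound, growth scored against vehicle control wells.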

[13] = NCI Yeast Anticancer Drug Screen. Data for the sgs1 strain (AID 173);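 note: 0% = growth of vehicle-only control cultures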; details: S. cerevisiae sgs1 mutant, hits give high values
Summary of the method: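 Inhibition of yeast growth served as the measure. The mutant strain was treated with each compound, and growth was normalised to cultures receiving vehicle alone.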

[14] = NCI Yeast Anticancer Drug Screen. Data for the mlh1 rad18 strain (AID 175); details: S. cerevisiae mlh1 rad18 strain growth inhibition, hits give high values
Summary of the method: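 Compound-treated yeast growth, normalised to vehicle controls. Strain bears defined DNA repair mutations.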

[15] = NCI Yeast Anticancer Drug Screen. Data for the rad18 strain (AID 177); details: S. cerevisiae rad18 mutant growth inhibition, hits give high values
Summary of the method: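 Inhibition values reflect reduced yeast growth compared with vehicle-treated controls, using a strain engineered with a DNA damage repair defect.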

[16] = at 5.0 µM (retest, dose inferred, filed as 0.5)
[17] = at 50.0 µM (retest, dose inferred, filed as 5.0)

Measured: growth inhibition

O=C(CCC(=O)c1ccc(O)cc1)Oc1ccc(O)cc1
inactive: [1]; at 1.2 µM -2% | [1]; at 3.7 µM 2% | [1]; at 11.0 µM -2% | [1]; at 33.0 µM -2% | [1]; at 100.0 µM 1% | [2]; at 1.2 µM 5% | [2]; at 3.7 µM 9% | [2]; at 11.0 µM 15% | [2]; at 33.0 µM 17% | [2]; at 100.0 µM 24% | [3]; at 1.2 µM 1% | [3]; at 3.7 µM -1% | [3]; at 11.0 µM 2% | [3]; at 33.0 µM 2% | [3]; at 100.0 µM 3% | [4]; at 1.2 µM 2% | [4]; at 3.7 µM 4% | [4]; [16] -13% | [4]; at 11.0 µM 2% | [4]; at 33.0 µM 6% | [4]; [17] 16% | [4]; at 50.0 µM -2.75% | [4]; at 100.0 µM 11% | [5]; at 1.2 µM -1% | [5]; at 3.7 µM 3% | [5]; [16] -2% | [5]; at 11.0 µM 3% | [5]; at 33.0 µM 7% | [5]; [17] -11% | [5]; at 50.0 µM -22.5% | [5]; at 100.0 µM 5% | [6]; at 1.2 µM -1% | [6]; at 3.7 µM -1% | [6]; at 11.0 µM -1% | [6]; at 33.0 µM 1% | [6]; at 100.0 µM 5% | [7]; [16] -8% | [7]; [17] 10% | [7]; at 50.0 µM 2.2% | [8]; at 1.2 µM 3% | [8]; at 3.7 µM -11% | [8]; at 11.0 µM 5% | [8]; at 33.0 µM 3% | [8]; at 100.0 µM 6% | [9]; [16] -9% | [9]; [17] 40% | [9]; at 50.0 µM 8.3% | [10]; at 1.2 µM 12% | [10]; at 3.7 µM 21% | [10]; [16] 18% | [10]; at 11.0 µM 33% | [10]; at 33.0 µM 40% | [10]; [17] 67% | [10]; at 50.0 µM 29.1% | [10]; at 100.0 µM 47% | [11]; at 1.2 µM -1% | [11]; at 3.7 µM -1% | [11]; at 11.0 µM -2% | [11]; at 33.0 µM 1% | [11]; at 100.0 µM -1% | [12]; at 1.2 µM 3% | [12]; at 3.7 µM 0% | [12]; at 11.0 µM 2% | [12]; at 33.0 µM 1% | [12]; at 100.0 µM 4% | [13]; at 1.2 µM 1% | [13]; at 3.7 µM 1% | [13]; at 11.0 µM 1% | [13]; at 33.0 µM 4% | [13]; at 100.0 µM 6% | [14]; [16] -18% | [14]; [17] 25% | [14]; at 50.0 µM 1.35% | [15]; at 1.2 µM 1% | [15]; at 3.7 µM -3% | [15]; at 11.0 µM -4% | [15]; at 33.0 µM -4% | [15]; at 100.0 µM -4%

[N-]=[N+]=NC1CC(n2ccc(=O)[nH]c2=O)OC1COC(c1ccccc1)(c1ccccc1)c1ccccc1 (stereo unspecified)
inactive: [1]; at 1.2 µM 1% | [1]; at 3.7 µM 4% | [1]; at 11.0 µM 11% | [2]; at 1.2 µM 1% | [2]; at 3.7 µM 0% | [2]; at 11.0 µM 0% | [2]; at 33.0 µM -2% | [2]; at 100.0 µM -7% | [3]; at 1.2 µM 0% | [3]; at 3.7 µM 3% | [3]; at 11.0 µM 16% | [4]; at 1.2 µM 1% | [4]; at 3.7 µM 3% | [4]; at 11.0 µM 48% | [4]; at 50.0 µM 41.8% | [5]; at 1.2 µM -3% | [5]; at 3.7 µM -1% | [5]; [16] 18% | [5]; at 11.0 µM 27% | [6]; at 1.2 µM 2% | [6]; at 3.7 µM 5% | [6]; at 11.0 µM 18% | [7]; [16] 15% | [7]; at 50.0 µM 50.5% | [8]; at 1.2 µM -4% | [8]; at 3.7 µM -4% | [8]; at 11.0 µM 26% | [9]; [16] 33% | [10]; at 1.2 µM 0% | [10]; at 3.7 µM -2% | [10]; [16] 8% | [10]; at 11.0 µM 15% | [11]; at 1.2 µM 0% | [11]; at 3.7 µM -1% | [11]; at 11.0 µM 23% | [12]; at 1.2 µM 0% | [12]; at 3.7 µM 2% | [12]; at 11.0 µM 25% | [13]; at 1.2 µM 0% | [13]; at 3.7 µM 2% | [13]; at 11.0 µM 17% | [14]; at 50.0 µM 50.6% | [15]; at 1.2 µM 3% | [15]; at 3.7 µM 13% | [15]; at 11.0 µM 52%
active: [1]; at 33.0 µM 89% | [1]; at 100.0 µM 91% | [3]; at 33.0 µM 76% | [3]; at 100.0 µM 80% | [4]; [16] 76% | [4]; at 33.0 µM 93% | [4]; [17] 82% | [4]; at 100.0 µM 83% | [5]; at 33.0 µM 86% | [5]; [17] 79% | [5]; at 50.0 µM 89.7% | [5]; at 100.0 µM 85% | [6]; at 33.0 µM 77% | [6]; at 100.0 µM 81% | [7]; [17] 80% | [8]; at 33.0 µM 89% | [8]; at 100.0 µM 80% | [9]; [17] 81% | [9]; at 50.0 µM 88.9% | [10]; at 33.0 µM 85% | [10]; [17] 76% | [10]; at 50.0 µM 89.8% | [10]; at 100.0 µM 83% | [11]; at 33.0 µM 81% | [11]; at 100.0 µM 80% | [12]; at 33.0 µM 71% | [12]; at 100.0 µM 77% | [13]; at 33.0 µM 84% | [13]; at 100.0 µM 86% | [14]; [16] 74% | [14]; [17] 86% | [15]; at 33.0 µM 94% | [15]; at 100.0 µM 87%

CCOC(=O)C(NC(=O)c1ccccc1)[CH](c1ccccc1)[Sn]([c]1ccccc1)([c]1ccccc1)[c]1ccccc1 (stereo unspecified)
active: [1]; at 100.0 µM 93% | [3]; at 100.0 µM 95% | [4]; [17] 73% | [4]; at 50.0 µM 95.7% | [4]; at 100.0 µM 92% | [5]; at 50.0 µM 97.8% | [5]; at 100.0 µM 95% | [6]; at 100.0 µM 95% | [7]; at 50.0 µM 97.3% | [8]; at 100.0 µM 95% | [9]; at 50.0 µM 93.7% | [10]; at 50.0 µM 98.7% | [10]; at 100.0 µM 94% | [11]; at 100.0 µM 96%
inactive: [1]; at 1.2 µM -81% | [1]; at 3.7 µM 0% | [1]; at 11.0 µM 0% | [1]; at 33.0 µM 11% | [2]; at 1.2 µM -2% | [2]; at 3.7 µM 2% | [2]; at 11.0 µM 3% | [2]; at 33.0 µM 3% | [2]; at 100.0 µM -6% | [3]; at 1.2 µM -1% | [3]; at 3.7 µM 2% | [3]; at 11.0 µM 2% | [3]; at 33.0 µM 17% | [4]; at 1.2 µM 0% | [4]; at 3.7 µM 3% | [4]; [16] -4% | [4]; at 11.0 µM 4% | [4]; at 33.0 µM 21% | [5]; at 1.2 µM 0% | [5]; at 3.7 µM 1% | [5]; [16] -3% | [5]; at 11.0 µM 1% | [5]; at 33.0 µM 17% | [5]; [17] 40% | [6]; at 1.2 µM 2% | [6]; at 3.7 µM 2% | [6]; at 11.0 µM 4% | [6]; at 33.0 µM 17% | [7]; [16] -4% | [7]; [17] 36% | [8]; at 1.2 µM -5% | [8]; at 3.7 µM -11% | [8]; at 11.0 µM -15% | [8]; at 33.0 µM -6% | [9]; [16] -7% | [9]; [17] 19% | [10]; at 1.2 µM -7% | [10]; at 3.7 µM -4% | [10]; [16] -11% | [10]; at 11.0 µM -6% | [10]; at 33.0 µM 10% | [10]; [17] 59% | [11]; at 1.2 µM -3% | [11]; at 3.7 µM -2% | [11]; at 11.0 µM -1% | [11]; at 33.0 µM 35%
